According to the supplement of paper PMC10127200:
Structures can show the parent of a compound that is named as a salt.

What was measured:
Experiment in all cases: Euclidean distance of Cell Painting phenotypic profile (signed KS, 77 features) to DMSO centroid (dimensionless distance); 5 or 10 uM (library dependent); higher = stronger phenotypic change vs DMSO (phenoactivity)
Settings in all cases: 48 h
786-O = test system: 786-O
How it was run: (§1)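 Stained cells were imaged confocally at 20X with 9 fields per well, after 48 h of exposure to library compounds at 10 or 5 uM (set by library; 0.1% DMSO final). The cells were five cancer lines and a healthy fibroblast line. From the images, Harmony extracted 77 features, each expressed as a signed Kolmogorov-Smirnov statistic relative to same-plate vehicle wells. Phenoactivity is measured as Euclidean distance to the median vehicle profile, using plate-position-corrected, correlation-weighted profiles averaged across replicates at the top dose.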

A549 = test system: A549
How it was run: as §1

FB = test system: FB
How it was run: as §1

HEPG2 = test system: HEPG2
How it was run: as §1

OVCAR4 = test system: OVCAR4
How it was run: as §1

| SMILES | Euclidean distance (786-O) | Euclidean distance (A549) | Euclidean distance (FB) | Euclidean distance (HEPG2) | Euclidean distance (OVCAR4) |
| --- | --- | --- | --- | --- | --- |
| N[C@H]1C(O)O[C@H](CO)[C@@H](O)[C@@H]1O (stereo not given in full) [Glucosamine] | 0.508 | 0.407 | 0.896 | 1.07 | 1.28 |
| COc1ccc2c(c1)c(CC(=O)OCC(=O)O)c(C)n2C(=O)c1ccc(Cl)cc1 [Acemetacin] | 0.932 | 0.994 | 1.09 | 0.526 | 1.57 |
| CSc1ccc(OCc2ncc([N+](=O)[O-])n2C)cc1 [Fexinidazole] | 1.24 | 1.03 | 0.976 | 0.857 | 1.16 |
| Cc1cc(Nc2cc(N)ncn2)c(=O)n2c1C(=O)NC21CCCCC1 | 0.779 | 0.866 | 1.08 | 0.427 | 1.18 |
| Cc1oncc1C(=O)Nc1ccc(C(F)(F)F)cc1 [Leflunomide] | 2.25 | 2.41 | 2.37 | 1.3 | 2.17 |
| NCCCC(N)(C(=O)O)C(F)F (stereo not given) [Eflornithine hydrochloride hydrate] | 1.45 | 1.26 | 1.21 | 0.792 | 1.43 |
| Cc1nnc(C(=O)NC(C)(C)c2nc(C(=O)NCc3ccc(F)cc3)c(O)c(=O)n2C)o1 [Raltegravir potassium] | 1.12 | 0.895 | 1.33 | 0.632 | 1.04 |
| CC(=O)c1cc2c(o1)C(=O)c1ccccc1C2=O [Napabucasin] | 2.96 | 3.97 | 3.91 | 3.62 | 5.51 |
| NS(=O)(=O)c1cc2c(cc1Cl)NC(C(Cl)Cl)NS2(=O)=O (stereo not given) [Trichlormethiazide] | 1.14 | 0.794 | 0.859 | 0.531 | 0.98 |
| CN1CCN(C(c2ccccc2)c2ccccc2)CC1 [Cyclizine 2HCl] | 1.05 | 0.919 | 1.58 | 0.689 | 1.37 |
| COCCOC(=O)C1=C(C)NC(C)=C(C(=O)OC/C=C/c2ccccc2)C1c1cccc([N+](=O)[O-])c1 (stereo not given) [Cilnidipine] | 2.22 | 1.04 | 1.29 | 1.61 | 1.46 |
| CC(=O)[C@@]1(O)CC[C@H]2[C@@H]3CCC4=CC(=O)CCC4=C3[C@@H](c3ccc(N(C)C)cc3)C[C@@]21C [Ulipristal] | 0.949 | 1.22 | 1.05 | 1.13 | 0.761 |
| Cc1ccccc1C(OCCN(C)C)c1ccccc1 (stereo not given) [Orphenadrine Hydrochloride] | 0.905 | 1.11 | 0.736 | 0.938 | 1.08 |
| CCc1ccc(Cc2ccc3c(c2)[C@]2(OC3)O[C@H](CO)[C@@H](O)[C@H](O)[C@H]2O)cc1 [Tofogliflozin(CSG 452)] | 1.15 | 1.03 | 0.713 | 0.386 | 1.56 |
| Cc1cccn2c(=O)c(-c3nnn[nH]3)cnc12 [Pemirolast potassium] | 1.31 | 0.747 | 0.893 | 0.682 | 1.05 |
| Nc1ccncc1N [3.4-Diaminopyridine] | 1.58 | 1.24 | 1.38 | 0.828 | 1.15 |
| Clc1ccc(COC(Cn2ccnc2)c2ccc(Cl)cc2Cl)c(Cl)c1 (stereo not given) [Miconazole Nitrate] | 1.25 | 1.35 | 0.864 | 0.872 | 0.979 |
| CN1CCC[C@@H]1Cc1c[nH]c2ccc(CCS(=O)(=O)c3ccccc3)cc12 [Eletriptan HBr] | 0.938 | 0.828 | 1.17 | 0.778 | 1.33 |
| CNC(=O)c1c(C)oc2cc(Oc3ncnc4cc(OC)c(OC)cc34)ccc12 [Fruquintinib] | 1.24 | 1.24 | 2.06 | 0.855 | 1.44 |
| CC(C(=O)O)c1ccc(-c2ccccc2)c(F)c1 (stereo not given) [Flurbiprofen] | 0.962 | 0.696 | 1.21 | 0.393 | 1.27 |
| N#C[C@@H]1C[C@@H]2C[C@@H]2N1C(=O)[C@@H](N)C12CC3CC(CC(O)(C3)C1)C2 [Saxagliptin hydrate] | 0.976 | 0.951 | 0.817 | 0.598 | 1.53 |
| COC(=O)OCOc1c2n(ccc1=O)N([C@@H]1c3ccccc3SCc3c1ccc(F)c3F)[C@@H]1COCCN1C2=O [Baloxavir marboxil] | 0.818 | 1.3 | 1.58 | 0.558 | 0.843 |

| SMILES | Euclidean distance (786-O) | Euclidean distance (A549) | Euclidean distance (FB) | Euclidean distance (HEPG2) | Euclidean distance (OVCAR4) |
| --- | --- | --- | --- | --- | --- |
| CC(CN(C)C)CN1c2ccccc2CCc2ccccc21 (stereo not given) [Trimipramine Maleate] | 1.08 | 1.02 | 1.91 | 1.2 | 1.57 |
| Cc1nnc(C(=O)NC(C)(C)c2nc(C(=O)NCc3ccc(F)cc3)c(O)c(=O)n2C)o1 [Raltegravir (MK-0518)] | 1.17 | 0.695 | 1.11 | 0.537 | 1.35 |
| C(=C\c1ccccc1)/CN1CCN(C(c2ccccc2)c2ccccc2)CC1 [Cinnarizine] | 0.758 | 1.16 | 1.01 | 0.713 | 1.63 |
| COc1ccc(CC(C)NCC(O)c2ccc(O)c(NC=O)c2)cc1 (stereo not given) [Formoterol Hemifumarate] | 1.29 | 0.672 | 0.886 | 1.15 | 1.94 |
| C=CCc1ccc(O)c(-c2cc(CC=C)ccc2O)c1 [Magnolol] | 1.13 | 0.915 | 0.817 | 0.94 | 1.17 |
| CC/C=C\C/C=C\C/C=C\C/C=C\C/C=C\CCCC(=O)O [Eicosapentaenoic Acid] | 0.992 | 1.07 | 0.941 | 0.664 | 1.41 |
| COCCCOc1cc(C[C@@H](C[C@H](N)[C@@H](O)C[C@H](C(=O)NCC(C)(C)C(N)=O)C(C)C)C(C)C)ccc1OC [Aliskiren Hemifumarate] | 0.778 | 0.371 | 0.622 | 0.506 | 0.752 |
| CCN(CC)CCOc1ccc(C(=C(Cl)c2ccccc2)c2ccccc2)cc1 [Clomifene citrate] | 4.89 | 3.99 | 3.36 | 4.07 | 3.4 |
| CC(=O)[C@H]1CC[C@H]2[C@@H]3CCC4=CC(=O)CC[C@]4(C)[C@H]3CC[C@]12C [Progesterone] | 0.734 | 0.774 | 0.883 | 0.863 | 0.832 |
| C[C@]12C=CC(=O)C=C1CC[C@H]1[C@@H]3C[C@@H](O)[C@](O)(C(=O)CO)[C@@]3(C)C[C@H](O)[C@@]12F [Triamcinolone] | 0.975 | 1.88 | 1.81 | 1.35 | 1.94 |
| CC(C)[C@H]1C(=O)N[C@@H](CCCN=C(N)N)C(=O)NCC(=O)N[C@@H](CC(=O)O)C(=O)N[C@H](Cc2ccccc2)C(=O)N1C | 4.91 | 2.03 | 1.25 | 4.74 | 2.44 |
| CC(C)Oc1ccc(-c2nn([C@@H](C)c3oc4ccc(F)cc4c(=O)c3-c3cccc(F)c3)c3ncnc(N)c23)cc1F [umbralisib (TGR-1202)] | 1.11 | 1.14 | 1.9 | 1.81 | 0.974 |
| CC(C)C[C@H](NC(=O)[C@@H](O)[C@H](N)Cc1ccccc1)C(=O)O [Bestatin] | 1.08 | 0.773 | 1.11 | 0.637 | 1.09 |
| O=C(/C=C/C=C/c1ccc2c(c1)OCO2)N1CCCCC1 [Piperine] | 1.7 | 0.714 | 1.06 | 0.563 | 1.49 |
| COC(=O)C[C@](O)(CCCC(C)(C)O)C(=O)O[C@@H]1C(OC)=C[C@]23CCCN2CCc2cc4c(cc2[C@H]13)OCO4 [Homoharringtonine] | 3.57 | 3.34 | 4.13 | 3.18 | 3.7 |
| COc1ccc2cc3[n+](cc2c1OC)CCc1cc2c(cc1-3)OCO2 [Berberine chloride] | 1.19 | 1.36 | 2.07 | 1.41 | 1.31 |
| Nc1ccc2cc3ccc(N)cc3nc2c1 [Proflavine Hemisulfate] | 4.95 | 4.91 | 5.65 | 5.57 | 5.46 |
| CC1(C)[C@H](C(=O)O)N2C(=O)C[C@H]2S1(=O)=O [Sulbactam sodium] | 0.743 | 0.526 | 0.933 | 0.675 | 0.666 |
| CS(=O)(=O)c1ccc(Oc2cc(F)cc(C#N)c2)c2c1[C@H](O)C(F)(F)C2 | 1.1 | 1.02 | 1.28 | 0.605 | 1.38 |
| Cc1ccc(Sc2ccccc2N2CCNCC2)c(C)c1 [Vortioxetine] | 2.68 | 2.71 | 2.68 | 5.06 | 2.43 |
| O=C1N=C(O)NC1(c1ccccc1)c1ccccc1 [Phenytoin Sodium] | 0.861 | 0.644 | 0.99 | 0.976 | 0.588 |
